According to PubChem BioAssay (Tox21):
Unmarked numbers belong to inactive results. Results filed as inconclusive are left out. Where a call stands in place of a potency, no number is given. Activity calls are given as the source filed them. Unless noted, calls come from the whole dose curve.

Legend:
[1] = Nuclear factor erythroid 2-related factor 2/antioxidant responsive element (Nrf2/ARE) small molecule agonists: qHTS cell viability counter screen in human keratinocytes (AID 1919968; active = well fitted curve in the direction sought with a large enough effect in the repeat runs; an effect the other way counts as inactive or inconclusive; note: nearly all actives have a fitted effect of over 55% in size)
In short: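 Measured as CellTiter-Fluor fluorescence, this readout tracks cytotoxicity in the same wells as the ARE-luciferase screen. HaCaT reporter cells (1,500/well) received compounds after a 5 h pre-incubation and were exposed for 23 h.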

[2] = Nuclear factor erythroid 2-related factor 2/antioxidant responsive element (Nrf2/ARE) small molecule agonists: luciferase reporter gene qHTS assay in human keratinocytes (AID 1919969); note: nearly all actives have a fitted effect of over 35% in size; note: potency is the fitted concentration of half-maximal effect
[3] = target: Gonadotropin-releasing hormone receptor (Homo sapiens) (UniProt P30968); assay: Human gonadotropin-releasing hormone receptor (GnRHR) small molecule agonists, calcium flux assay in GnRHR-HEK293 cells (AID 1920063); note: nearly all actives have a fitted effect of over 35% in size
Chain of Gonadotropin-releasing hormone receptor (Homo sapiens) (P30968 whole entry, looked up): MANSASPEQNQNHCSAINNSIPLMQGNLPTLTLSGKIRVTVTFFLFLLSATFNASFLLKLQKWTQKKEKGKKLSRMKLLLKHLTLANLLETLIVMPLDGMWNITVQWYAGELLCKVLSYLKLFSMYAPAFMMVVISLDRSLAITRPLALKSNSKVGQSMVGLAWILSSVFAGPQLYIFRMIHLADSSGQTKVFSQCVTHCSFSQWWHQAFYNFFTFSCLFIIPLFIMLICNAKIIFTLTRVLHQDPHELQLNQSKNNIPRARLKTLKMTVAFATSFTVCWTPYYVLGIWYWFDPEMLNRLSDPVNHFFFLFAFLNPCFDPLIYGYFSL
In short: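 Fluorescence kinetics (480 nm excitation, 540 nm emission; 3 min, 1 s steps) report calcium mobilisation in human GnRHR-HEK293 cells in agonist mode. Dye incubation: 1 h, 37 C.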

[4] = target: KiSS-1 receptor (Homo sapiens) (UniProt Q969F8); assay: Human kisspeptin (KISS1R) small molecule agonists, calcium flux assay in KISS1R-HEK293 cells (AID 1920064; active = well fitted curve in the direction sought with a large enough effect in the repeat runs; an effect the other way counts as inactive or inconclusive)
Chain of KiSS-1 receptor (Homo sapiens) (Q969F8 whole entry, looked up): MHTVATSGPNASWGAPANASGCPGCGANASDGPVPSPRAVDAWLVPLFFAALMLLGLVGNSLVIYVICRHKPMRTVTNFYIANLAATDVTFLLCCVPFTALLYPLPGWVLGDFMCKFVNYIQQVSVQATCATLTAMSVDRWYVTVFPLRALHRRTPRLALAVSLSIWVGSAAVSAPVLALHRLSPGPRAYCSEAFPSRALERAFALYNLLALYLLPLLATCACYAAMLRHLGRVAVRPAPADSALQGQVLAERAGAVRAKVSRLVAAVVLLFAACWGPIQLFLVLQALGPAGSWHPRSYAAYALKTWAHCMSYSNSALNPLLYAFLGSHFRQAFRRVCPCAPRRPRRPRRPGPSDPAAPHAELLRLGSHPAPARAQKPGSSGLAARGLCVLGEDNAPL
In short: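 Measures KISS1R agonism through calcium-sensitive dye fluorescence in stably transfected HEK293 cells, read for 3 min after pin-tool compound delivery; 15-point titrations in triplicate.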

[5] = G protein-coupled receptor (GPCR) small molecule agonists, calcium flux assay: HEK293 wild type cell line counter screen (AID 1920065)
In short: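 Readout: fluorescence at 480 nm excitation/540 nm emission, sampled at 1 s intervals for 3 min. Cells had been cultured 18 h, then dye-loaded 1 h at 37 C before compound or ATP addition.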

[6] = p53 small molecule agonists, cell-based qHTS assay with human liver microsomes (AID 1963577);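 note: p53 response element beta-lactamase reporter cells with liver microsomes plus NADPH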
In short: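 With metabolic activation: human liver microsomes (0.5 mg/mL final) plus NADPH (0.5 mg/mL final) added alongside compounds to p53RE-bla cells; 16 h 37 C exposure; beta-lactamase read by LiveBLAzer fluorescence.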

[7] = p53 small molecule agonists, cell-based qHTS assay with rat liver microsomes (AID 1963578)
In short: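 Metabolic activation by rat liver microsomes and NADPH, each 0.5 mg/mL final, added right after compounds to p53RE-bla reporter cells (4,000/well, plated 5 h earlier). 16 h at 37 C, then LiveBLAzer substrate for 2 h at room temperature in the dark; fluorescence read-out.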

[8] = p53 small molecule agonists, cell-based qHTS assay with human liver microsomes: qHTS cell viability counter screen (AID 1963579); note: nearly all actives have a fitted effect of over 45% in size
In short: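 Metabolic activation used human liver microsomes and NADPH, both 0.5 mg/mL final, over 16 hours at 37 C on p53RE-bla cells (4,000/well). Cytotoxicity measured by CellTiter-Glo luminescence, 30 min at room temperature.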

[9] = p53 small molecule agonists, cell-based qHTS assay with rat liver microsomes: qHTS cell viability counter screen (AID 1963580); note: nearly all actives have a fitted effect of over 45% in size
In short: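 In HCT-116 cells carrying a p53 response element-bla reporter, compounds were metabolically activated in situ by rat liver microsomes with NADPH over 16 h. Cell ATP content then served as the cytotoxicity measure.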

[10] = p53 small molecule agonists, cell-based qHTS assay: qHTS cell viability counter screen (AID 1963581); note: nearly all actives have a fitted effect of over 45% in size
In short: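 In the same plates used for the p53 bla reporter, HCT-116 cells given compounds for 16 h at 37 C received CellTiter-Glo; luminescence was recorded 30 min later at room temperature.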

[11] = p53 small molecule agonists, cell-based qHTS assay (AID 1963582; active = well fitted activation curve with a large enough effect in the signal ratio in the repeat runs, not every such curve was filed as active; the % refers to the signal ratio)
In short: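 Compounds are pin-transferred in DMSO onto p53RE-bla cells and incubated 16 h at 37 C. The B/G FRET beta-lactamase substrate is then applied for 2 h at RT and fluorescence recorded.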

[12] = target: 5-hydroxytryptamine receptor 2A (Homo sapiens) (UniProt P28223); assay: 5-hydroxytryptamine receptor 2A (HTR2A) small molecule antagonists, cell-based qHTS assay (AID 1963586); note: nearly all actives have a fitted effect of over 45% in size
Chain of 5-hydroxytryptamine receptor 2A (Homo sapiens) (P28223 whole entry, looked up): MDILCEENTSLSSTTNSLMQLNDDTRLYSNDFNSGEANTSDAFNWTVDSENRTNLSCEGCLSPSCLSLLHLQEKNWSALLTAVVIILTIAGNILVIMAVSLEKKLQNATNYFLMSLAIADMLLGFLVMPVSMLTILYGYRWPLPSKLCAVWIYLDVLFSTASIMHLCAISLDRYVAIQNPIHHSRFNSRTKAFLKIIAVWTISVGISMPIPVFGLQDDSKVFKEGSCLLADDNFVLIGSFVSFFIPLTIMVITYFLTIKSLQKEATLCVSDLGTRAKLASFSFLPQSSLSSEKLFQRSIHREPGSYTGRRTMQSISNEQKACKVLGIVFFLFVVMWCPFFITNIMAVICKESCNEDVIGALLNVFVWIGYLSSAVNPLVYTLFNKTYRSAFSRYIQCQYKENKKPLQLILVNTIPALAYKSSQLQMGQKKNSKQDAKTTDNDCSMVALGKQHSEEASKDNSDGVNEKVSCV
In short: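 Antagonist-mode intracellular calcium assay: DOI (4 nM) added after 5 min compound pre-incubation at room temperature to dye-loaded HTR2A-CHO cells. Fluorescence followed for 3 min, sampled every second.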

[13] = target: 5-hydroxytryptamine receptor 2A (Homo sapiens) (UniProt P28223); assay: 5-hydroxytryptamine receptor 2A (HTR2A) small molecule agonists, cell-based qHTS assay (AID 1963587); note: nearly all actives have a fitted effect of over 30% in size
In short: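 HTR2A-CHO cells, plated 18 h at 37 C/5% CO2, dye-loaded 1 h at 37 C; compounds in DMSO added by pin tool (agonist mode). Intracellular calcium flux read as kinetic fluorescence on FDSS over 2 min at 1 s intervals.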

[14] = target: Muscarinic acetylcholine receptor M1 (Homo sapiens) (UniProt P11229); assay: Cholinergic receptor muscarinic 1 (CHRM1) small molecule antagonists, cell-based qHTS assay (AID 1963588); note: nearly all actives have a fitted effect of over 40% in size
Chain of Muscarinic acetylcholine receptor M1 (Homo sapiens) (P11229 whole entry, looked up): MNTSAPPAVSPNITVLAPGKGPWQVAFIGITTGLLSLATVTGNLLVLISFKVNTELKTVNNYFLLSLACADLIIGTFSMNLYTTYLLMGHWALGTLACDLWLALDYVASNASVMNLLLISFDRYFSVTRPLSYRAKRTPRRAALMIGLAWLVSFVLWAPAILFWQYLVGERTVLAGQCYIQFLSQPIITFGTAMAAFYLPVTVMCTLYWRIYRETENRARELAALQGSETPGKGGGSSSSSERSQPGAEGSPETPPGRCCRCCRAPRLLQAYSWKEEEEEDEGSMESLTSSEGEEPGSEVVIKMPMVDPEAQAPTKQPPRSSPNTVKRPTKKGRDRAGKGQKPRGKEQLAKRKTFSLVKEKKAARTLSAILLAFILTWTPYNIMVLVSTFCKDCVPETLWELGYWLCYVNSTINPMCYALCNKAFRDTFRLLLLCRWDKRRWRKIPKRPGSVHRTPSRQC
In short: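 CHRM1-CHO calcium-flux assay, antagonist mode. Cells were seeded 18 h, dye-loaded 1 h at 37 C and given compound for 5 min at RT, then acetylcholine was added at 50nM. FDSS fluorescence was read 3 min; 15 concentrations, three runs.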

[15] = target: Muscarinic acetylcholine receptor M1 (Homo sapiens) (UniProt P11229); assay: Cholinergic receptor muscarinic 1 (CHRM1) small molecule agonists, cell-based qHTS assay (AID 1963589); note: nearly all actives have a fitted effect of over 35% in size
In short: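 Each compound was tested at 15 concentrations across three independent runs on dye-loaded CHO cells stably expressing human CHRM1, reading intracellular calcium fluorescence kinetically at 1 sec intervals.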

[16] = cAMP Responsive Elements (CRE) small molecule agonists, cell-based qHTS assay (AID 1963590)
In short: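 Cell line: CRE-bla HEK 293T; medium DMEM/10% dialyzed FBS/0.1 mM NEAA/1 mM pyruvate/25 mM HEPES; 3 h compound exposure; beta-lactamase FRET readout after 2 h substrate loading at RT.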

[17] = cAMP Responsive Elements (CRE) small molecule antagonists, cell-based qHTS assay (AID 1963591; active = well fitted inhibition curve with a large enough effect in the signal ratio in the repeat runs, not every such curve was filed as active; the % refers to the signal ratio)
In short: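 Inhibition of NKH477-driven (0.25 uM final) CRE-beta-lactamase signal in HEK293T cells, 3 h compound exposure at 37 °C, detected by FRET substrate fluorescence.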

[18] = target: Beta-2 adrenergic receptor (Homo sapiens) (UniProt P07550); assay: Adrenergic beta2 receptor (ADRB2) small molecule antagonists, cell-based qHTS assay (AID 1963592); note: series mostly up to about 92 µM; nearly all actives have a fitted effect of over 50% in size
Chain of Beta-2 adrenergic receptor (Homo sapiens) (P07550 whole entry, looked up): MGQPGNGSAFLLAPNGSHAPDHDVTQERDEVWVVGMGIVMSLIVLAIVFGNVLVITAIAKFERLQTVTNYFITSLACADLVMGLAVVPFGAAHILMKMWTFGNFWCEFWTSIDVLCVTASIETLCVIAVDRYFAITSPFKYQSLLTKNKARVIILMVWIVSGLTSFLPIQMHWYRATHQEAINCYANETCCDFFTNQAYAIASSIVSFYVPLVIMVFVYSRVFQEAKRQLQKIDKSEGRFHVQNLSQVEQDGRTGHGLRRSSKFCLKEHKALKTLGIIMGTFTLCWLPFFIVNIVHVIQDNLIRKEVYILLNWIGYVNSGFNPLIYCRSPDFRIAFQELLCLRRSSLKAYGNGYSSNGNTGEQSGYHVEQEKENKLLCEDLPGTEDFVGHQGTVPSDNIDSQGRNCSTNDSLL
In short: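 Cells (CHO, stable ADRB2 overexpression) incubated 18-20hr at 37C; compounds added from DMSO; agonist mix (1nM isoproterenol, 100uM IBMX, 25uM Ro-20-1724) added; 0.5hr RT; d2-cAMP and anti-cAMP-cryptate added; 1hr RT; 665/615 nm read.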

[19] = target: D(2) dopamine receptor (Homo sapiens) (UniProt P14416); assay: Dopamine D2 receptor (DRD2) small molecule agonists, cell-based qHTS assay (AID 1963594); note: nearly all actives have a fitted effect of over 35% in size
Chain of D(2) dopamine receptor (Homo sapiens) (P14416 whole entry, looked up): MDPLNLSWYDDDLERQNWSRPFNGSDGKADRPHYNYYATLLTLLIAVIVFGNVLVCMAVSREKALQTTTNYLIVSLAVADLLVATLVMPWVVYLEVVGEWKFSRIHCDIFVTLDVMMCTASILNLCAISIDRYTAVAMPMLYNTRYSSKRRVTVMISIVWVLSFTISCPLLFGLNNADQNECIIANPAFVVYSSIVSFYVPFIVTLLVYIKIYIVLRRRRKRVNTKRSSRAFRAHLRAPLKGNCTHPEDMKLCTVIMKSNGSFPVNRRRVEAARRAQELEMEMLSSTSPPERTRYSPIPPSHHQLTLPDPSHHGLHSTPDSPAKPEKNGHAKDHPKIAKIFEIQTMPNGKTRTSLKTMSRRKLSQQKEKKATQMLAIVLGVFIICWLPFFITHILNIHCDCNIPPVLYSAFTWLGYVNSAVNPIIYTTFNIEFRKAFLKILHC
In short: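 HEK293 cells stably expressing DRD2 were cultured 24 h at 37 C, then given Ro20-1724 (0.1 mM final) and compounds for 10 min at room temperature. NKH477 (200nM) was then added for 30 min. cAMP was read by HTRF.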

[20] = target: D(2) dopamine receptor (Homo sapiens) (UniProt P14416); assay: Dopamine D2 receptor (DRD2) small molecule antagonists, cell-based qHTS assay (AID 1963595; active = well fitted inhibition curve with a large enough effect in the signal ratio in the repeat runs, with a control signal flat; the % refers to the signal ratio)
In short: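 Human DRD2 antagonist qHTS measuring cAMP by HTRF. The cells are exposed to compound for 10 min, then to NKH477 (200 nM) and quinpirole (12 nM) for 30 min at RT, with Ro20-1724 (0.1 mM) present throughout.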

Compound | Potency [1] | Potency [2] | Potency [3] | Potency [4] | Potency [5] | Potency [6] | Potency [7] | Potency [8] | Potency [9] | Potency [10] | Potency [11] | Potency [12] | Potency [13] | Potency [14] | Potency [15] | Potency [16] | Potency [17] | Potency [18] | Potency [19] | Potency [20]
OC1OC[C@@H](O)[C@H](O)[C@H]1O (some centres not stated) | inactive | inactive | inactive | inactive | inactive | inactive | inactive | inactive | inactive | inactive | inactive | inactive | inactive | inactive | inactive | inactive | inactive | inactive | inactive | inactive
Cc1cc(N)no1 | inactive | inactive | inactive | inactive | inactive | inactive | inactive | inactive | inactive | inactive | inactive | inactive | inactive | inactive | inactive | inactive | inactive | inactive | inactive | inactive
COC(C)(C)CCO | inactive | inactive | inactive | inactive | inactive | inactive | inactive | inactive | inactive | inactive | inactive | inactive | inactive | inactive | inactive | inactive | inactive | inactive | inactive | 
Cc1cccc2cccnc12 | inactive | inactive | inactive | inactive | inactive | inactive | inactive | inactive | inactive | inactive | inactive | inactive | inactive | inactive | inactive | inactive | inactive | inactive | inactive | inactive
Cc1occc1S | inactive | 68.6 µM (active) | inactive | inactive | inactive | inactive | inactive | inactive | inactive | inactive | inactive | inactive | inactive | inactive | inactive | inactive | inactive | inactive | inactive | 
O=c1[nH]c2ccccc2c(=O)n1CCCl | inactive | inactive | inactive | inactive | inactive | inactive | inactive | inactive | inactive | inactive | inactive | inactive | inactive | inactive | inactive | inactive | inactive | inactive | inactive | inactive
Cc1ncc(CO)c(CN)c1O | inactive | inactive | inactive | inactive | inactive | inactive | inactive | inactive | inactive | inactive | inactive | inactive | inactive | inactive | inactive | inactive | inactive | inactive | inactive | inactive
Cc1c(C(=O)c2c[nH]n(C)c2=O)ccc(S(C)(=O)=O)c1C1=NOCC1 | inactive | inactive | inactive | inactive | inactive | inactive | inactive | inactive | inactive | inactive | inactive | inactive | inactive | inactive | inactive | inactive | inactive | inactive | inactive | inactive
O=C(Cl)c1ccccc1[N+](=O)[O-] | inactive | inactive | inactive | inactive | inactive | inactive | inactive | inactive | inactive | inactive | inactive | inactive | inactive | inactive | inactive | inactive | inactive | inactive | inactive | inactive
FC(F)(F)C(Cl)Br (configuration not stated) | inactive | inactive | inactive | inactive | inactive | inactive | inactive | inactive | inactive | inactive | inactive | inactive | inactive | inactive | inactive | inactive | inactive | inactive | inactive | inactive
COCCOCCOCCOCCO | inactive | inactive | inactive | inactive | inactive | inactive | inactive | inactive | inactive | inactive | inactive | inactive | inactive | inactive | inactive | inactive | inactive | inactive | inactive | inactive
NCc1ccccc1Sc1ccccc1CO | inactive | inactive | inactive | inactive | inactive | inactive | inactive | inactive | inactive | inactive | inactive | inactive | inactive | inactive | inactive | inactive | inactive | inactive | inactive | inactive
c1ccc2cnccc2c1 | inactive | inactive | inactive | inactive | inactive | inactive | inactive | inactive | inactive | inactive | inactive | inactive | inactive | inactive | inactive | inactive | inactive | inactive | inactive | inactive
CN(C)C(=O)Oc1ccc[n+](C)c1 | inactive | inactive | inactive | inactive | inactive | inactive | inactive | inactive | inactive | inactive | inactive | inactive | inactive | inactive | inactive | inactive | inactive | inactive | inactive | 
c1ccc2nccnc2c1 | inactive | inactive | inactive | inactive | inactive | inactive | inactive | inactive | inactive | inactive | inactive | inactive | inactive | inactive | inactive | inactive | inactive | inactive | inactive | inactive
